# Measured values as given in ChEMBL document CHEMBL2218924, “A broad activity screen in support of a chemogenomic map for kinase signalling research and drug discovery” (Biochem J, 2013).
# How the values were obtained:
# [1] = target: T1, Protein kinase C zeta type (Homo sapiens) (UniProt Q05513); conditions: at 1 µM
# T1 sequence (whole entry): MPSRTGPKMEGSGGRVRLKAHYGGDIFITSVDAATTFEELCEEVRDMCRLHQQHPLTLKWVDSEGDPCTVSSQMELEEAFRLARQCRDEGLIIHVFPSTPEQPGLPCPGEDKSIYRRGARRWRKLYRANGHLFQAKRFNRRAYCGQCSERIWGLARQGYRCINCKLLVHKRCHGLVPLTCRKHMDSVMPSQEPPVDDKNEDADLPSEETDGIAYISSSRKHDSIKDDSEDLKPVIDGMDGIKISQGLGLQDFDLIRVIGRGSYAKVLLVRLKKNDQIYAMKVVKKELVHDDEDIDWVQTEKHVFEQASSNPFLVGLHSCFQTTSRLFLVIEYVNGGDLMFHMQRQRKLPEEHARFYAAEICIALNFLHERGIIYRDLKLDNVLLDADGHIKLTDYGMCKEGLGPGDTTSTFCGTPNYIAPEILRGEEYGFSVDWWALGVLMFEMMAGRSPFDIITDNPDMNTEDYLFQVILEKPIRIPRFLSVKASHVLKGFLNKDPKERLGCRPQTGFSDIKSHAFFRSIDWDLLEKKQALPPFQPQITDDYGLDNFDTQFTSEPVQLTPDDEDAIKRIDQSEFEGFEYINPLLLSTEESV
# [2] = target: T2, Mitogen-activated protein kinase kinase kinase 5 (Homo sapiens) (UniProt Q99683); conditions: at 10 µM
# T2 sequence (whole entry): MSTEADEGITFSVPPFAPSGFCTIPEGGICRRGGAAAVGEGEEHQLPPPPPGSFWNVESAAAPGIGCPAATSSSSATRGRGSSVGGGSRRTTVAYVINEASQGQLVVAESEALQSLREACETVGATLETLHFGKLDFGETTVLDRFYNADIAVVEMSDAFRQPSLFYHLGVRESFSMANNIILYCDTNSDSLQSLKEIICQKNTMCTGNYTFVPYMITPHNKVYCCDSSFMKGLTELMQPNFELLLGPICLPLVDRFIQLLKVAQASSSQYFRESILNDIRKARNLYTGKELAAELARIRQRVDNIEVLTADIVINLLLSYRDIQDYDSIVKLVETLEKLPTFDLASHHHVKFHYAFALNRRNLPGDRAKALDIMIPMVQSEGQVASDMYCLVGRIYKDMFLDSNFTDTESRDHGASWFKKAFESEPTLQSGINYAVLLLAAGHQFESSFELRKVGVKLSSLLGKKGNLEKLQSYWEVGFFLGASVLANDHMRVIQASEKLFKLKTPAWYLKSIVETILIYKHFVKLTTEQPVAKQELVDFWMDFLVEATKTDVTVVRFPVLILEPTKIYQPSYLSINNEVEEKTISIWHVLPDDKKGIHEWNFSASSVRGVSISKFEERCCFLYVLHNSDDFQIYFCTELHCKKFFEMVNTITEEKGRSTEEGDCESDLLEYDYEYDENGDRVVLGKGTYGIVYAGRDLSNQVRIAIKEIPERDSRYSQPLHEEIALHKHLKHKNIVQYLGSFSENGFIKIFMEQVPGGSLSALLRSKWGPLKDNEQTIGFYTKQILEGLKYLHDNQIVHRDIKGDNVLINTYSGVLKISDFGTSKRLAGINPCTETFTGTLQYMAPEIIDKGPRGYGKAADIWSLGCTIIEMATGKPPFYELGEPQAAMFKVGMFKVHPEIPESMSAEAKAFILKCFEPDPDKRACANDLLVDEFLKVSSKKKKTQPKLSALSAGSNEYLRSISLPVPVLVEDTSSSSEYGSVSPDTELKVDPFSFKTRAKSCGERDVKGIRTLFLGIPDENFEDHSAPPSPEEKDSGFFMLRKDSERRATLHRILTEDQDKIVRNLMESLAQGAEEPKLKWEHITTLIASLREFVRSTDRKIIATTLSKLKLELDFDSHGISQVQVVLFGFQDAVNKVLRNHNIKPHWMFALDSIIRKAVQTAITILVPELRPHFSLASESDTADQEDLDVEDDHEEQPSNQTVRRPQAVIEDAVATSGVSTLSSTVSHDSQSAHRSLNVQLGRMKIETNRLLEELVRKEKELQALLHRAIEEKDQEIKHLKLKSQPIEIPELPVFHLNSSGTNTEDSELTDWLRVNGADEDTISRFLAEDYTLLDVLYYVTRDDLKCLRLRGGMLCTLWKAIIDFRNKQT
# [3] = target: Tyrosine-protein kinase ABL1 (Homo sapiens) (UniProt P00519); conditions: at 10 µM
# Tyrosine-protein kinase ABL1 (Homo sapiens), sequence (P00519 whole entry): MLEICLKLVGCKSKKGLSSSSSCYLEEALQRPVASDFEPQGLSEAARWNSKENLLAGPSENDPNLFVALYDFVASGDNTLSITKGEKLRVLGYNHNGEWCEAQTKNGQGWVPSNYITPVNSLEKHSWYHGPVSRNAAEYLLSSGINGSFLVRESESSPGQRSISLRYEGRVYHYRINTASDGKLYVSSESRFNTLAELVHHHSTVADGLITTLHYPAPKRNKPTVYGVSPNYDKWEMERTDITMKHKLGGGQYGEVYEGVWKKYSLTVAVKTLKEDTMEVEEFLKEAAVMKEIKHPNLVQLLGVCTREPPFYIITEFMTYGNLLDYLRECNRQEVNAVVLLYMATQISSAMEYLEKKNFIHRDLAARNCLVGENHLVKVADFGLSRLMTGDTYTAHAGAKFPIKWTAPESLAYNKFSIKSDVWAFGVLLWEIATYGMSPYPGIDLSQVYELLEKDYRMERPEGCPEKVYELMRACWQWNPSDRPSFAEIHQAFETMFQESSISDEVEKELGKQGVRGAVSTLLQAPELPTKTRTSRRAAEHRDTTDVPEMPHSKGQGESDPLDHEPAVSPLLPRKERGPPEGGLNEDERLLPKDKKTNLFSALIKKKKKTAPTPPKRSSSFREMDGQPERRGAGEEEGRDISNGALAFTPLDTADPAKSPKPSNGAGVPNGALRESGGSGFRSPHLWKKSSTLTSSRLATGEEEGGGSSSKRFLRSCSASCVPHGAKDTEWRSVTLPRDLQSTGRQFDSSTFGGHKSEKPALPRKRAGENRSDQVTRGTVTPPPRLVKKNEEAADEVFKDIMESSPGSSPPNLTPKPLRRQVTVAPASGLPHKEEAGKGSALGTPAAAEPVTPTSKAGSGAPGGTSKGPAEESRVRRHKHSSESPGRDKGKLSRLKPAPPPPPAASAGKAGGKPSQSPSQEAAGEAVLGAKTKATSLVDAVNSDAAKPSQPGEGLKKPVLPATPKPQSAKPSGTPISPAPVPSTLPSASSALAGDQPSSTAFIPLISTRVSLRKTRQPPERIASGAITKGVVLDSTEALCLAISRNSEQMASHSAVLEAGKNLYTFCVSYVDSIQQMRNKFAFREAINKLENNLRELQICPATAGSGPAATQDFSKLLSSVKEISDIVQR
# [4] = target: Tyrosine-protein kinase ABL2 (Homo sapiens) (UniProt P42684); conditions: at 1 µM
# Tyrosine-protein kinase ABL2 (Homo sapiens), sequence (P42684 whole entry): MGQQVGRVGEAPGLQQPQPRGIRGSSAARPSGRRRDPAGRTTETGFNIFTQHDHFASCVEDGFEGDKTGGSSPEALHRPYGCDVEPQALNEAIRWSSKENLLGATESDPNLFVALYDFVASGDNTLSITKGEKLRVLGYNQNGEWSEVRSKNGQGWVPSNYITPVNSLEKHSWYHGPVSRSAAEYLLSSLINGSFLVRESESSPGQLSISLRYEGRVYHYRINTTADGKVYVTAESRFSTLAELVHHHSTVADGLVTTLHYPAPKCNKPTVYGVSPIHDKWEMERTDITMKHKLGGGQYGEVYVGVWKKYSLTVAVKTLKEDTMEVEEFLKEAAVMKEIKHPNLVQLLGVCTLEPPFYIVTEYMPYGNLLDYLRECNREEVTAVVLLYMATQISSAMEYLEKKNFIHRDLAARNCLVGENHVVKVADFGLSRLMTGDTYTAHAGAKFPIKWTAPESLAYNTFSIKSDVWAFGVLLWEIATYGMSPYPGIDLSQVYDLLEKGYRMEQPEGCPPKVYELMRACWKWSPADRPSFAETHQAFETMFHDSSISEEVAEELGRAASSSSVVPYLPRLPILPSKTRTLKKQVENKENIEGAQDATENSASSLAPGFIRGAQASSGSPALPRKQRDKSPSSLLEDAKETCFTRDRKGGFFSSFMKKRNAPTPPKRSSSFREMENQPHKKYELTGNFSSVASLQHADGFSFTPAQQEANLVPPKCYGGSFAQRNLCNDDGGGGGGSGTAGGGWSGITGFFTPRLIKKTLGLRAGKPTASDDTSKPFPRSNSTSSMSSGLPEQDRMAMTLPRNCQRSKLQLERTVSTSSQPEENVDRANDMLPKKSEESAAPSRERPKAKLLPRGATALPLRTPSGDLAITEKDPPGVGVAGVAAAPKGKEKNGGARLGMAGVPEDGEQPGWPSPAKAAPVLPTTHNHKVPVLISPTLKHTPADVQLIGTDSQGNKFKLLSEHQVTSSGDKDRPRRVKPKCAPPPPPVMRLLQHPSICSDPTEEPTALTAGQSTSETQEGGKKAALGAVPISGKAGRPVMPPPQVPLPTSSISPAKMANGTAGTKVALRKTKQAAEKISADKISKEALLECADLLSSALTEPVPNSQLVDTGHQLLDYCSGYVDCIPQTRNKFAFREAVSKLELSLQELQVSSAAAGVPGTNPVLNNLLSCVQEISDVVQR
# [5] = target: Tyrosine-protein kinase ABL2 (Homo sapiens) (UniProt P42684); conditions: at 10 µM
# [6] = target: T3, Aurora kinase A (Homo sapiens) (UniProt O14965); conditions: at 1 µM
# T3 sequence (whole entry): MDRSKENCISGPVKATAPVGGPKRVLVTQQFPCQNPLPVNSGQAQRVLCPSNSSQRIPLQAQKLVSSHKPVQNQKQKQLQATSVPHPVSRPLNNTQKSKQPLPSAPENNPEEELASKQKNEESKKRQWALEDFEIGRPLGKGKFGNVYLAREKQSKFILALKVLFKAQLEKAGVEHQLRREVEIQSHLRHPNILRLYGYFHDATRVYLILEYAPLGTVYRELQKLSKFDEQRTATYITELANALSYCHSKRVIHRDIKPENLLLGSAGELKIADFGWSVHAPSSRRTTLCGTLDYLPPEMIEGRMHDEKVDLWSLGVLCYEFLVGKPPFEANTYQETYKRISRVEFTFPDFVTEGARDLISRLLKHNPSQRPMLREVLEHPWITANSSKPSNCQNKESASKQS
# [7] = target: T3, Aurora kinase A (Homo sapiens); conditions: at 10 µM
# [8] = target: Aurora kinase B (Homo sapiens) (UniProt Q96GD4); conditions: at 1 µM
# Aurora kinase B (Homo sapiens), sequence (Q96GD4 whole entry): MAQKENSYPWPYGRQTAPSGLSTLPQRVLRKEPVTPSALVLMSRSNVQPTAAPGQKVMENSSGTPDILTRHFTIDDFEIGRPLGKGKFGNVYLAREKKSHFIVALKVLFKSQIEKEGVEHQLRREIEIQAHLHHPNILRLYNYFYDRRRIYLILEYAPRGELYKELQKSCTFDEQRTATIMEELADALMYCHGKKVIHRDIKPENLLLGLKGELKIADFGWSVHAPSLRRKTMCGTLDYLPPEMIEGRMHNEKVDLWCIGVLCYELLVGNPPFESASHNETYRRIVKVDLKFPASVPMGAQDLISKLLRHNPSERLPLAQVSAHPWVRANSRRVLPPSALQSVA
# [9] = target: Aurora kinase B (Homo sapiens) (UniProt Q96GD4); conditions: at 10 µM
# [10] = target: Tyrosine-protein kinase ABL1 (Homo sapiens) (UniProt P00519); conditions: at 1 µM
SMILES,residual activity [1],residual activity [2] [%],residual activity [3] [%],residual activity [4] [%],residual activity [5] [%],residual activity [6] [%],residual activity [7] [%],residual activity [8] [%],residual activity [9] [%],residual activity [10] [%]
O=C1Nc2cc(Br)ccc2/C1=C1/Nc2ccccc2/C1=N\O,103% (inactive),86,6,16,2,31,25,3,-1,
N#CCCc1ccc2c(c1)-c1[nH]c3ccc([N+](=O)[O-])cc3c1CC(=O)N2,69% (inactive),,13,48,17,61,37,8,1,31
Oc1c2ccccc2c2c3c(cccc13)N=N2,110% (inactive),5,56,87,72,19,2,1,0,83
Cn1cnc2cc3c(Nc4cccc(Br)c4)ncnc3cc21,99% (inactive),107,10,42,14,78,45,45,6,29
Ic1cccc(CSc2nnc(-c3ccncc3)o2)c1,101% (inactive),86,70,112,71,83,80,77,42,87
O=C(Nc1cccc(Nc2nccc(Nc3cccc(C(F)(F)F)c3)n2)c1)C1CC1,98% (inactive),90,76,46,44,,,1,2,68
Cc1ccc(NC2=CC(=O)c3sc(C)nc3C2=O)cc1,100% (inactive),116,82,122,91,116,96,104,68,99
CNc1cc2c(Nc3cccc(Br)c3)ncnc2cn1,99% (inactive),112,87,93,79,60,71,43,10,85
NC(=O)c1ccc2[nH]c(-c3ccc(Oc4ccc(Cl)cc4)cc3)nc2c1,99% (inactive),61,130,128,95,88,86,68,34,106
Cn1cc(/C=C2\C(=O)Nc3ccc(S(N)(=O)=O)cc32)c2ccccc21,101% (inactive),7,22,57,31,-4,4,3,0,57
Cc1nc2cc3nc(-c4cccs4)cnc3cc2n1C,99% (inactive),112,52,95,83,88,69,80,16,90
c1ccc2c(-c3ccncc3)c[nH]c2c1,94% (inactive),77,100,110,72,99,76,92,70,98
COc1ccc(OC)c2c(=S)c3ccccc3[nH]c12,104% (inactive),97,89,116,84,116,90,93,52,97
COc1cccc(-c2cc(=O)c3ccccc3o2)c1N,111% (inactive),112,92,115,74,122,107,113,103,111
CCOc1cc2ncnc(Nc3cccc(Br)c3)c2cc1OCC,104% (inactive),115,5,36,4,55,46,56,7,48
CCC(=O)Nc1ccc2ncnc(Nc3cccc(Br)c3)c2c1,116% (inactive),108,89,96,72,73,127,101,67,90
Cn1nc2c3c(cccc31)C(=O)c1ccccc1-2,102% (inactive),29,70,102,86,79,74,75,6,101
